According to PubChem BioAssay (NCI):
About 79,000 compounds went through this panel and 15% of them were active in at least one assay; those are over-represented in the sample as a whole. Calls of active or inactive are those of the source. Rule as the data show it: active = growth inhibition above about 70%; inactive = the rest.

Experiments:
[1] = NCI Yeast Anticancer Drug Screen. Data for the rad50 strain (AID 155);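 also: 0% = growth of vehicle-only cultures of the same strain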; conditions: S. cerevisiae rad50 strain growth inhibition; at 50.0 µM; active compounds read high
How it was run: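 Compounds were tested on a yeast strain with an engineered DNA damage repair alteration; the reported value is growth inhibition normalised to vehicle treatment.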

[2] = NCI Yeast Anticancer Drug Screen. Data for the mec2-1 strain (AID 157); conditions: S. cerevisiae mec2-1 strain, at 50.0 µM, active compounds read high
How it was run: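 Mutant yeast (mec2-1) grown with compound; growth inhibition relative to vehicle control reported.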

[3] = NCI Yeast Anticancer Drug Screen. Data for the sgs1 mgt1 strain (AID 161);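 also: 0% = growth of cultures given vehicle only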; conditions: S. cerevisiae sgs1 mgt1 strain, at 50.0 µM, active compounds read high
How it was run: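 Yeast cells carrying a defined DNA-repair defect were exposed to test compounds. Growth inhibition was measured relative to vehicle-treated controls.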

[4] = NCI Yeast Anticancer Drug Screen. Data for the cln2 rad14 strain (AID 165);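 also: 0% = growth equal to vehicle treated cultures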; conditions: S. cerevisiae cln2 rad14 strain, at 50.0 µM, active compounds read high
How it was run: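 Readout is yeast growth inhibition versus vehicle-treated controls, using a strain with cln2 and rad14 alterations exposed to compound.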

[5] = NCI Yeast Anticancer Drug Screen. Data for the bub3 strain (AID 167); conditions: S. cerevisiae bub3 mutant strain, at 50.0 µM, active compounds read high
How it was run: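 Growth of a checkpoint-deficient yeast mutant is measured after compound exposure. Values represent inhibition relative to vehicle.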

[6] = NCI Yeast Anticancer Drug Screen. Data for the mlh1 rad18 strain (AID 175); conditions: S. cerevisiae mlh1 rad18 strain growth inhibition; at 50.0 µM; active compounds read high
How it was run: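 Genetically defined yeast (DNA repair-deficient) exposed to compounds; growth inhibition determined relative to vehicle.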

SMILES	growth inhibition [1]	growth inhibition [2]	growth inhibition [3]	growth inhibition [4]	growth inhibition [5]	growth inhibition [6]
Nc1nnc2nc(C(C(=O)/C=C\c3cccc(O)c3)c3nc4nnc(N)n4[nH]c3=O)c(=O)[nH]n12	30.4% (inactive)	15.1% (inactive)	19.6% (inactive)	1.65% (inactive)	-5.35% (inactive)	19.7% (inactive)
COCC(=O)Oc1ccc[nH]c1=O	1.55% (inactive)	2.6% (inactive)	7.85% (inactive)	-17.1% (inactive)	-7.25% (inactive)	22.2% (inactive)
NNC(=O)c1ccco1	27.2% (inactive)	-3.85% (inactive)	-14.3% (inactive)	20.8% (inactive)	-2.1% (inactive)	15.8% (inactive)
CCOCC(C)(CO)CC(C)CO (stereo unspecified)	-10.2% (inactive)	1.35% (inactive)	-5.6% (inactive)	-6.6% (inactive)	-4.55% (inactive)	4% (inactive)
CCCCCCCCCCCCCCCCCCNC(=O)c1c(Br)c(Br)cc(Br)c1C(=O)O	-1.45% (inactive)	8.55% (inactive)	13.2% (inactive)	-8.35% (inactive)	-3.7% (inactive)	6.75% (inactive)
C[n+]1cccc2cc(Br)ccc21	-5.3% (inactive)	-8.6% (inactive)	-13.2% (inactive)	9.7% (inactive)	11.6% (inactive)	-15.5% (inactive)
COc1cc2c(cc1OC)C(Cl)C(c1ccc(Cl)c(Cl)c1)=C2Cl (stereo unspecified)	-0.65% (inactive)	14.2% (inactive)	-4.6% (inactive)	-0.25% (inactive)	-4.15% (inactive)	-5.05% (inactive)
N=C1C=CC2C(=Nc3ccccc3[N+]2=O)N1Cc1ccncc1 (stereo unspecified)	-2.9% (inactive)	1.3% (inactive)	-6% (inactive)	1.45% (inactive)	7.55% (inactive)	22.8% (inactive)
Cc1ccc(S(=O)(=O)Nn2nnnc2N)cc1	-7.85% (inactive)	11.7% (inactive)	-7.6% (inactive)	-4.4% (inactive)	-4.65% (inactive)	7.25% (inactive)
COc1ccc2c(c1)CCCN2S(=O)(=O)c1ccccc1[N+](=O)[O-]	-25.7% (inactive)	-3.9% (inactive)	-17.9% (inactive)	-7.65% (inactive)	39.2% (inactive)	1.85% (inactive)
CC(C)CC(=O)CCc1ccccc1	-45% (inactive)	-19.9% (inactive)	-46.9% (inactive)	-6.35% (inactive)	-29.1% (inactive)	-3.55% (inactive)
FC(F)(F)c1cccc(NC(=S)Nc2ccccc2S)c1	24% (inactive)	20.2% (inactive)	27.4% (inactive)	25.6% (inactive)	9.95% (inactive)	17% (inactive)
O=C1Cc2c([nH]c3ccccc23)-c2ccccc2N1	25.1% (inactive)	13.9% (inactive)	13.8% (inactive)	5.05% (inactive)	35.8% (inactive)	21.1% (inactive)
CCS(=O)CCCN1CCc2ccccc2C1 (stereo unspecified)	25.5% (inactive)	-0.95% (inactive)	13.9% (inactive)	-33% (inactive)	-3% (inactive)	-5.95% (inactive)
CCCCOCN1COCN(COCCCC)C1=O	-2.3% (inactive)	-17.4% (inactive)	-0.45% (inactive)	6.95% (inactive)	18.1% (inactive)	6.2% (inactive)
Cc1ccc(N2C(=O)CS/C2=C(\C#N)c2nc3ccccc3[nH]2)cc1	-78.5% (inactive)	-62% (inactive)	-66.1% (inactive)	-57.9% (inactive)	-76.8% (inactive)	-40.2% (inactive)
Cc1ccc(S(=O)(=O)N2CCCC2C(=O)O[C@H]2CC[C@H]3CC=C[C@H]32)cc1 (stereo partly specified)	-15.6% (inactive)	-44.7% (inactive)	-8.2% (inactive)	-8.45% (inactive)	-5.25% (inactive)	-21.6% (inactive)
O=C(OCCCCNC1CCCCC1)c1ccc([N+](=O)[O-])cc1	9.65% (inactive)	3% (inactive)	-7.05% (inactive)	-7.3% (inactive)	-13.6% (inactive)	5.25% (inactive)
CCOc1c(N=Nc2ccc(Br)cc2)c(C)nn1C(N)=S	-4.5% (inactive)	33.9% (inactive)	26.1% (inactive)	-0.3% (inactive)	31.2% (inactive)	45% (inactive)
CC1=CC(C/C(C)=C/COc2ccc3ccc(=O)oc3c2)OC1=O (stereo unspecified)	8.15% (inactive)	-38.9% (inactive)	11.7% (inactive)	11.3% (inactive)	-0.8% (inactive)	7.75% (inactive)
COc1ccc(N)c(OC)c1	-30.6% (inactive)	-37% (inactive)	-90% (inactive)	12.9% (inactive)	-39.6% (inactive)	-34% (inactive)

SMILES	growth inhibition [1]	growth inhibition [2]	growth inhibition [3]	growth inhibition [4]	growth inhibition [5]	growth inhibition [6]
CCOC(=O)c1ccc(Nc2cnc3ccc(C(F)(F)F)cc3n2)cc1	14.4% (inactive)	-2.35% (inactive)	24.9% (inactive)	14.9% (inactive)	30.9% (inactive)	-32.8% (inactive)
CC1(C)C2CC3C(CCC4C(=O)OC(=O)C43)C1C2 (stereo unspecified)	-1.2% (inactive)	10.2% (inactive)	-3.8% (inactive)	-5.3% (inactive)	-4.3% (inactive)	-2.35% (inactive)
NC(=S)Cc1ccccn1	-1.45% (inactive)	15.5% (inactive)	9.25% (inactive)	-19.1% (inactive)	-4.45% (inactive)	6.55% (inactive)
CCOC(=O)c1c(/N=C/c2cc(Br)ccc2O)sc2c1CCCC2	11.7% (inactive)	-7.8% (inactive)	0.4% (inactive)	12.9% (inactive)	-1.4% (inactive)	10.7% (inactive)
NC(=O)N/N=C/c1ccc(Cl)cc1Cl	-3.7% (inactive)	-5.55% (inactive)	-8.25% (inactive)	-1.65% (inactive)	4.8% (inactive)	-13.6% (inactive)
O=C(NCCCl)NC(C1CC1)C1CC1	13.1% (inactive)	-2.9% (inactive)	6.45% (inactive)	-58.1% (inactive)	13.4% (inactive)	-3.95% (inactive)
O=C(/C=C/c1ccncc1)c1ccccc1	0.4% (inactive)	-9.3% (inactive)	-1.85% (inactive)	11.9% (inactive)	-12.9% (inactive)	1.75% (inactive)
COCCN(CCOC)C(=O)Nc1cccc(Cl)c1	30.4% (inactive)	6.3% (inactive)	15.9% (inactive)	8.35% (inactive)	5.45% (inactive)	10.2% (inactive)
CC1(C)OC2C(=O)C3COC(O3)C2O1 (stereo unspecified)	-10.7% (inactive)	-0.25% (inactive)	-25.1% (inactive)	-36% (inactive)	0% (inactive)	5.8% (inactive)
CC(=O)CCC(=O)OCc1ccccc1	35.1% (inactive)	7.75% (inactive)	1.3% (inactive)	10.3% (inactive)	-3% (inactive)	4.2% (inactive)
OCC1CCNCC1	22.1% (inactive)	12.1% (inactive)	0.1% (inactive)	-1.15% (inactive)	-3.2% (inactive)	32.2% (inactive)
O=C(c1ccc(F)cc1)c1ccc2ccccc2c1	8.75% (inactive)	-1.3% (inactive)	-3.35% (inactive)	10.7% (inactive)	2% (inactive)	5% (inactive)
O=[N+]([O-])C[C@@]12O[C@]3(O)C4C5CC(C6C5C3C61)C42 (stereo partly specified)	6.35% (inactive)	10.5% (inactive)	15.3% (inactive)	2.7% (inactive)	1.2% (inactive)	8.05% (inactive)
CCCC(=O)SCC[N+](C)(C)C	-10.2% (inactive)	-48.3% (inactive)	15.4% (inactive)	21.6% (inactive)	-13.3% (inactive)	4.5% (inactive)
CC1=C(C(=O)NC2CCCCC2)CC(C(=O)NC2CCCCC2)=C(C)N1	-16.6% (inactive)	-25.6% (inactive)	-26.2% (inactive)	-21.1% (inactive)	-17.3% (inactive)	-61.9% (inactive)
CC(=O)c1cc(C)oc1C	-5.1% (inactive)	-8.25% (inactive)	-12.8% (inactive)	-32.1% (inactive)	2.8% (inactive)	12.9% (inactive)
CCN1CCCC(Nc2nc(Nc3cc(Cl)cc(Cl)c3)nc3ccc(Cl)cc23)C1 (stereo unspecified)	97.3% (active)	97.1% (active)	97.5% (active)	95.5% (active)	96.8% (active)	95.8% (active)
Nc1on(C(=O)c2ccccc2)c(=O)c1Cc1ccccc1	-19.2% (inactive)	3.6% (inactive)	15.9% (inactive)	-36% (inactive)	2.25% (inactive)	-2.1% (inactive)
c1cc[n+](CC[n+]2ccccn2)nc1	11.7% (inactive)	22% (inactive)	7.65% (inactive)	16.4% (inactive)	45.6% (inactive)	46.1% (inactive)
COC(=O)CCc1cccnc1/C=N/O	-26.9% (inactive)	-31.8% (inactive)	-11.8% (inactive)	4.7% (inactive)	-11.7% (inactive)	-17.4% (inactive)
